# Screening data deposited in PubChem by National Center for Advancing Translational Sciences (NCATS).
# An excerpt weighted towards active compounds, which were near 21% of everything screened.
# CHX counter: counter-screen hit for Shiga toxin inhibitors, cycloheximide. cell reporter, cycloheximide protein synthesis inhibition counterscreen. max response, %. 12% of 300,000 active. AID 2314; in the data active means max response mostly above about 13%, no sharp cut-off; inactive means mostly below about 14%; further: read at 38.3 µM for the half of the compounds with a filed dose
# Shiga inhibitor: inhibitors of Shiga toxin in Vero cells; inhibition, % at 38.7 µM; Vero cells, Shiga toxin protein synthesis inhibition reporter; AID 2315; 9.2% of 290,000 active; in the data active means inhibition mostly above about 28%, no sharp cut-off; inactive means mostly below about 43%
# Pf growth 48h: P. falciparum growth inhibition at 48 hours (one generation) | P. falciparum luciferase growth in erythrocytes, 48 h | Potency, µM (top dose mostly 28.7 µM), usual class: inhibitors | 5.9% of 310,000 active | AID 504832
#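 Erythrocytes infected with P. falciparum carrying an integrated firefly luciferase reporter (2% hematocrit, 0.1% parasitemia final) were exposed to compounds in RPMI 1640 with 0.5% Albumax at 37 C, 5% CO2. Growth inhibition was scored as reduced luminescence.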
# Pf growth 96h: inhibits malaria parasite growth, 96 h; P. falciparum luciferase reporter growth, 96 h; Potency, µM (series often up to 28.7 µM), hits mostly inhibitors; 6.9% of 320,000 active
#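 Parasite growth measured via integrated firefly luciferase reporter in P. falciparum. Infected erythrocytes at 2% hematocrit, 0.05% parasitemia final were treated 96 hours at 37 C under 5% CO2, and luminescence was read.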
# Numbers stand for hits; n = inactive; u = inconclusive; x = no result given; + = active, no number; [ ] = remark or other dose. Unless noted, the call rests on the fitted dose curve; in most records, active means well fitted inhibition curve with a large enough effect; inconclusive means small, poorly fitted or top-dose-only effect, or another doubt; inactive means no such curve, though single readings can be large or run the other way.
SMILES,CHX counter,Shiga inhibitor,Pf growth 48h,Pf growth 96h
O=C(CCN1C(=O)C2CCCCC2C1=O)Nc1nc(-c2ccccc2)cs1 (configuration not stated),17,n,n,n
Cc1ccc(Nc2ncc3c(n2)CC(C)CC3=O)c(C)c1 (configuration not stated),39,97,n,n
Cc1ccc(C)c(N2N=C(C(=O)OCc3nnc(-c4ccccc4)o3)CCC2=O)c1,x,x,n,n
NC(=O)c1c(NC(=O)c2cccs2)sc2c1CCCCCC2,30,n,n,n
COc1ccc(Cl)cc1NC(=S)Nc1ccccc1C,n,n,n,u
C=CCNC(=O)COC(=O)c1ccc(Sc2nncn2C)c([N+](=O)[O-])c1,n,n,n,n
C=CCc1ccc(OCc2ccc(C(=O)O)o2)c(OC)c1,56,87,n,n
CN(C)c1ccc(C(=S)N2CCN(c3ccccc3)CC2)cc1,25,n,n,n
CC(C)(C)N1C(=O)c2ccccc2NC(=O)N1Cc1ccc(Br)cc1,n,n,x,8.3µM
COCCCNC(=O)C1=CCN(S(=O)(=O)c2ccc(OC)cc2)CC1,n,n,n,n
O=C(Nn1cnc2ccccc2c1=O)c1ccc(Cl)c([N+](=O)[O-])c1,n,n,n,u
Cc1ccc2c(C)nc(Nc3nc(CSc4nc5ccccc5[nH]4)cc(=O)[nH]3)nc2c1,n,n,10.4µM,u
Cc1ccccc1CN1CCC(n2nccc2NC(=O)c2ccc3c(c2)OCO3)CC1,n,34,n,9.3µM
CCOC(=O)N1CCN(c2c(N3CCN(c4ccccc4F)CC3)c(=O)c2=O)CC1,n,n,n,n
COc1cc(C(=O)OCC(=O)Nc2ccccc2C(=O)NC2CC2)c([N+](=O)[O-])cc1OC,x,x,n,u
Cc1ncc([N+](=O)[O-])n1C[C@H](O)CCl,x,x,n,n
COc1cccc(C(=O)NC2CC3CCCC(C2)N3CC(=O)Nc2ccc(N(C)C)cc2)c1 (configuration not stated),n,n,u,12µM
COc1ccc(CCNC(=S)c2ccccc2)cc1OC,n,n,4.7µM,5.2µM
COCCCNc1oc(-c2ccccc2Cl)nc1C#N,15,n,n,n
CCN(CC)c1cc(-c2ccccc2)ncn1,n,n,n,n
COc1cc(NC(=O)CSc2nc3[nH]ncc3c(=O)n2-c2ccc(Cl)cc2)cc(OC)c1,n,n,u,n
O=S(=O)(Cc1ccccc1)N1CCc2ccccc21,13,34,n,x
CC(=O)NCCN=C(C)c1sc2ccccc2c1O,24.4,+,n,n
CCCN(CCC)S(=O)(=O)c1ccc(C(=O)Nc2cc3oc4ccccc4c3cc2OC)cc1,18.9,n,10.4µM,n
Cc1ccc(-c2nnn(CC(=O)N(CC(=O)NC3CCCCC3)c3ccccc3F)n2)o1,n,n,u,n
SMILES,CHX counter,Shiga inhibitor,Pf growth 48h,Pf growth 96h
O=c1c2ccccc2nc(-c2ccco2)n1Cc1ccccc1,57,130,n,u
COc1ccc(C(=O)Nc2ccnn2C2CCN(C(=O)CCC(F)(F)F)CC2)cc1,24,42,n,n
CCCn1nnc(NC(=O)c2cccc(OCC(C)C)c2)n1,39,71,n,n
CCOC(=O)C1=C(CC)Nc2ccccc2N=C1NC(=O)c1ccc(S(=O)(=O)N2CCOCC2)cc1,n,n,u,14.7µM
Cc1cc(C)cc(NC(=O)Nc2cc(-c3ccccc3)nn2C)c1,n,n,n,n
Cc1noc(C)c1-c1ccc2ncnc(NCC3CCN(C)CC3)c2c1,n,n,x,x
CCc1nc(SCC(=O)Nc2cc(OC)ccc2OC)c2c(C)c(C)sc2n1,n,n,u,n
Fc1ccccc1COc1ccc(C(=S)N2CCCC2)cc1,34,116,n,u
O=C(c1ccco1)[C@@H]1[C@@H]2C(=O)N(c3ccc(F)cc3)C(=O)[C@@H]2C2c3ccccc3C=CN21 (some centres not stated),n,n,n,u
C(=C\c1ccccc1)/CSc1ccccn1,73,93,n,n
COc1cc(OC)cc(C(=O)Nc2ccc(N3CCOCC3)cc2N2CCOCC2)c1,x,x,u,13µM
COC(=O)c1sccc1NC(=O)CC1C(=O)NCCN1C(=O)Nc1ccc(C(F)(F)F)cc1 (configuration not stated),n,n,n,n
COc1ccc(S(=O)(=O)Nc2ccc(N3CCOCC3)nc2)cc1,n,n,u,n
Cc1ccc(N2CCN(C(=S)c3ccc(N(C)C)cc3)CC2)cc1,59,+,u,n
CNC(=O)/C(C#N)=C/c1cccc(Oc2ccccc2)c1,42.0,64.0,n,n
CCC(=O)N1CCc2cc(S(=O)(=O)Nc3ccccc3C)ccc21,n,n,n,0.93µM
O=C(Nc1ccccc1O)c1ccccc1O,31.9,53.5,u,n
O=C(c1ccco1)N(Cc1ccc2c(c1)OCO2)Cc1cc2cc3c(cc2[nH]c1=O)OCO3,n,n,n,12µM
CC(C)CC(=O)N=Nc1c(O)[nH]c2ccccc12,26.2,105.7,n,u
COc1ccc(N2CSC3=C(C#N)C(c4cc(OC)ccc4OC)CC(=O)N3C2)c(OC)c1 (configuration not stated),n,n,x,13µM
O=c1c2ccccc2nc(N/N=C/c2c(O)ccc3ccccc23)n1O,40,53,0.52µM,0.47µM
O=C(NCc1ccccn1)C(=O)NCC1OCCN1S(=O)(=O)c1ccc(F)cc1 (configuration not stated),n,n,n,n
C=CCSc1nnc(-c2cnn(-c3ccccc3)c2-n2cccc2)n1C,n,n,x,u
COc1cccc(NC(=O)Nc2ccc(Br)cn2)c1,25.8,78.2,n,n
COc1cccc(C(=O)NCc2cn3ccsc3n2)c1,15.9,n,n,n
SMILES,CHX counter,Shiga inhibitor,Pf growth 48h,Pf growth 96h
CSc1nnc(NC(=O)c2nc(S(=O)(=O)Cc3cccc(C)c3)ncc2Cl)s1,62,104,n,u
COc1ccc(NC(=O)c2cc(-c3ccc(C)cc3O)n[nH]2)c(OC)c1,n,n,n[0.00184 µM],u
NC(=S)c1ncc(C(F)(F)F)cc1Cl,n,n,n,n
CC(C)CC(=O)Nc1ccc2nn(-c3ccccc3)nc2c1,66,53,n,n
CCN(CC)C(=O)CSc1nc2ccc(NC(=O)CSc3nccn3C)cc2s1,14,n,8.3µM,u
COc1ccc2[nH]c(=O)c(CN(Cc3ccccc3OC)Cc3nnnn3CC3CCCO3)cc2c1 (configuration not stated),n,n,u,n
COc1ccc(NC(=O)c2oc3ccccc3c2NC(=O)C2CCCO2)cc1OC (configuration not stated),37,n,u,n
COc1ccc(-n2ncc3c2CC(C)(C)CC3NC(=O)CCn2cncn2)cc1 (configuration not stated),n,n,n,u
Cc1cccc(NC(=S)NNC(=O)c2cc3c(s2)CCC(C)C3)c1C (configuration not stated),n,n,n,u
CC(C)Nc1ccc(Nc2ccnc3cc4ccccc4cc23)cc1,n,n,0.52µM,0.59µM
COC(=O)C1=C(C)N(C)C(=S)NC1c1c(OC)ccc2ccccc12 (configuration not stated),n,n,u,u
Cc1ccc(C(c2nnnn2CC2CCCO2)N2CCN(c3cccc(C)c3C)CC2)cc1 (configuration not stated),n,n,13.1µM,x
O=C(NCC(O)c1ccccc1)c1ccc(Cl)c(S(=O)(=O)N2CCCCC2)c1 (configuration not stated),n,n,u,n
CC(C)(C)c1ccc(C(=O)NCC(=O)NNC(=O)c2ccccc2O)cc1,x,x,n,n
O=C(NNC(=O)C1C2CCC(C2)C1C(=O)O)c1cccc(Cl)c1 (configuration not stated),19.4,n,n,n
O=C(COc1ncnc2scc(-c3ccc(Cl)cc3)c12)NCc1ccco1,n,53,n,u
